Source: PubChem BioAssay (Johns Hopkins Ion Channel Center)
Only some compounds are listed: those with a hit (about 1.6% of all), similar ones and a draw of the others.
KCNQ2 block: rat KCNQ2 potassium channel inhibitors, primary screen, cell-based, CHO-K1, FluxOR thallium flux, B-score; Potassium voltage-gated channel subfamily KQT member 2 (Rattus norvegicus), O88943; 20 min; stronger effect = lower value; B-score at 10 µM; 310,000 compounds, 1.1% hits; AID 2156, 2009;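 active means fluorescence ratio B-score at most minus 3 library SDs, with starting brightness B-score within 2 library SDs, cut at about -5.5 in these data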
Target sequence (O88943 whole entry, looked up): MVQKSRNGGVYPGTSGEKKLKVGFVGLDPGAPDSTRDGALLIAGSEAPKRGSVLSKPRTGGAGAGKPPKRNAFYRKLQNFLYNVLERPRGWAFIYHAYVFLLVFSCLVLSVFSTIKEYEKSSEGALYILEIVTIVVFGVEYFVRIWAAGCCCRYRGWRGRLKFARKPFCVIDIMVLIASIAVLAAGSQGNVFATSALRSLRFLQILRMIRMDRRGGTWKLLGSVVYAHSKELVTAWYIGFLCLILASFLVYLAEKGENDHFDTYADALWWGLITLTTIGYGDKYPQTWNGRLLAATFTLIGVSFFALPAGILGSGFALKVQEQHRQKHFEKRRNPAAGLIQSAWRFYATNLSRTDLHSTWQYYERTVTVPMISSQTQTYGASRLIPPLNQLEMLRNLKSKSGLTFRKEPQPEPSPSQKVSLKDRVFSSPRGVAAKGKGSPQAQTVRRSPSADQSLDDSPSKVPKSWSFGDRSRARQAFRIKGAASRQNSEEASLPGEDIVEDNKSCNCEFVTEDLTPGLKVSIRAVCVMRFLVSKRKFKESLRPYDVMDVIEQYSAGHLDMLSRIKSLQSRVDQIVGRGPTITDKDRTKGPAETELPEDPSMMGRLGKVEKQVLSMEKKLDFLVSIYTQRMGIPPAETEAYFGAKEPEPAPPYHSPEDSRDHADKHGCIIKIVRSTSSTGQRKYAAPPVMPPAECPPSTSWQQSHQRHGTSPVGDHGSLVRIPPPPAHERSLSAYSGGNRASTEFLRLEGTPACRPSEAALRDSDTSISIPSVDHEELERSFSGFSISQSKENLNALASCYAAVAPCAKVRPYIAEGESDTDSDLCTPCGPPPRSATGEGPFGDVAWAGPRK
KCNQ2 enhance: potentiators of rat KCNQ2 potassium channel | Potassium voltage-gated channel subfamily KQT member 2 (Rattus norvegicus), O88943 | CHO-K1 KCNQ2, FluxOR thallium flux fluorescence; stronger effect = higher value | B-score at 10 µM | 310,000 compounds, 0.54% hits | AID 2239, 2010;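 active means fluorescence ratio B-score at least 3 SD of library B-scores, with initial fluorescence B-score within 3 of them, cut at about 5.3 in these data; same plate scores as AID 2156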;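 further: B-score of peak minus minimum over baseline fluorescence ratio after K+ and Tl+ stimulus; positive B-score means potentiation of KCNQ2 with more thallium influx and brighter signal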
Active calls of the source: *; i = inactive; nt = no result given.

SMILES	KCNQ2 block	KCNQ2 enhance
O=C1NN(c2ccccc2)C(=O)/C1=C\c1coc2ccc(O)cc2c1=O	-5.7*	-5.7
C[C@H]1[C@H](C)CC[C@]2(C(=O)O)CC[C@]3(C)C(=CC[C@@H]4[C@@]5(C)C[C@@H](O)[C@H](O)C(C)(C)[C@@H]5CC[C@]43C)[C@H]12	i	0.58
O=C(CN(Cc1ccc(Br)cc1)S(=O)(=O)c1ccccc1)NCc1ccccn1	-6.5*	-6.5
CCN(CC)S(=O)(=O)c1ccc2oc(C(=O)N3CCc4ccccc4C3)c(C)c2c1	i	nt
CC(C)CC1Nc2ncnc(N3CCCCC3)c2N(Cc2ccccc2)C1=O (centres undefined)	i	nt
Cc1c(Cl)cccc1NCC(=O)Nc1ccc(Cl)cc1F	-6.8*	-6.8
Cc1ccccc1OCC(=O)NNC(=O)C1CCN(c2ncnc3sc(C)c(C)c23)CC1	i	nt
N#C/C(=C\c1cc(Cl)cc(Cl)c1O)C(=O)NC1CCCCC1	-5.7*	-5.7
CCN(CC)C(=S)SCC(=O)NC12CC3CC(CC(C3)C1)C2	i	8.8*
COc1ccccc1Nc1nc(N)nc(CN2CCCCC2)n1	i	nt
Cc1cccc(OCC(=O)Nc2ccccc2N2CCN(C(=O)C(C)C)CC2)c1C	-5.8*	-5.8
CCOc1ccc(C(C)NC(=S)NCc2ccc(F)cc2)cc1 (centres undefined)	i	2.9
CC(C)(C)c1ccc(S(=O)(=O)NCCc2ccncc2)cc1	i	nt
O=C(CN(C1CCCCC1)S(=O)(=O)c1ccccc1)N1CCCC1	i	nt
Cc1ccc(NC(=O)CN(C)S(=O)(=O)c2cccc3cccnc23)cc1	i	0.49
CN(Cc1cccnc1)Cc1cn[nH]c1-c1ccc(-c2ccccc2)cc1	i	0.15
CC1CN/C(=C\C(=O)c2ccc(Cl)cc2)C(=O)N1 (centres undefined)	i	0.4
C=CSc1sc(Cl)c(N2CCOCC2)c1[N+](=O)[O-]	i	nt
COc1ccc(NC(=O)C(=O)NNC(=O)c2cccs2)cc1	i	3.3
COc1ccc(C(C(=O)NC2CCCC2)N(C(=O)c2snc(-c3ccc(F)cc3)c2N)c2ccc(F)cc2)cc1 (centres undefined)	i	nt
COc1ccc(C(C(=O)NC2CCCC2)N(C(=O)c2snc(-c3ccc(F)cc3)c2N)c2ccc(OC)cc2)cc1 (centres undefined)	-5.7*	-5.7
COc1ccc([N+](=O)[O-])cc1NC(=O)CSCc1ccc(Br)cc1	i	5.5*
COc1ccc(Br)cc1CN(C)C(C)C(=O)Nc1cccc(C(C)=O)c1 (centres undefined)	i	nt
CCC1Oc2ccc(C)cc2N(Cc2cccc(C)c2)C1=O (centres undefined)	-5.9*	-5.9
C/C(=N/NC(=O)c1ccc(Br)o1)c1cccs1	i	nt
SMILES	KCNQ2 block	KCNQ2 enhance
COc1ccc(S(=O)(=O)Nc2cc(C)c(O)cc2C(C)C)cc1	i	nt
Cc1cc(F)ccc1S(=O)(=O)N1CCCOC1CNC(=O)C(=O)NCCc1c[nH]c2ccccc12 (centres undefined)	i	nt
CCCCn1c(-c2csc3ccccc23)n[nH]c1=S	i	0.12
CC(CCc1ccco1)N(C)S(=O)(=O)c1csc(C(N)=O)c1 (centres undefined)	i	0.17
O=c1c2ccccc2nc(SCc2nc3ccccc3s2)n1Cc1ccco1	i	nt
CCN(CC)CCN(C(=O)c1ccc2c(c1)CCCC2)c1nc2ccc(C)cc2s1	i	nt
O=C1OCCC1Sc1nc2ccccc2c(=O)n1Cc1ccc(F)cc1 (centres undefined)	i	6.3*
CCCNS(=O)(=O)/C=C/c1ccccc1	i	1.2
CCN1/C(=C/C=C/C=C/c2sc3ccccc3[n+]2CC)Sc2ccccc21	-21*	-21
O=c1[nH]n(-c2ccccn2)c(=O)c2ccccc12	i	0.01
N#Cc1c(N2CCN(C(=O)c3ccco3)CC2)nc(-c2ccccc2)c2c1CCCC2	-5.6*	-5.6
Cc1ccc(C(=O)NCCSCc2ccccc2)cc1[N+](=O)[O-]	i	nt
CCCn1c(NCc2cccc(OC)c2OC)nc2ccccc21	-5.9*	-5.9
C=CCSc1nc2ccccc2c(=O)n1Cc1ccccc1	-5.7*	-5.7
COc1ccc(N(CC(=O)NCCC2=CCCCC2)S(C)(=O)=O)cc1	i	0.59
O=C(COc1ccc2ccc(=O)oc2c1)Nc1ccc(CN2CCOCC2)cc1	i	nt
COc1ccc2oc(C(=O)c3ccccc3)c(N)c2c1	i	2
O=C(CSc1ccc(-c2nc3ccccc3[nH]2)cn1)N1CCN(C(=O)c2ccco2)CC1	i	nt
CCN(CC)S(=O)(=O)c1cccc(-c2nnc(SC(C)C#N)n2Cc2ccccc2)c1 (centres undefined)	i	nt
O=C(CCC(=O)N(CC(=O)NC1CCCCC1)c1ccccc1F)Nc1nccs1	i	2.2
CCn1c(CSCc2ccc(C)cc2)nnc1SCC(=O)N1CCN(c2ccccc2)CC1	-7.8*	-7.8
Cc1nnc(CN(C)C(=O)c2cc(COc3ccc(F)cc3Cl)on2)o1	i	0.29
O=C(Nc1ccccc1N1CCCCC1)c1ncoc1-c1cccc(F)c1	-5.8*	-5.8
COc1ccc(C=Nc2ccc3[nH]ncc3c2)c(O)c1	i	nt
